Results filed as inconclusive are left out. Active and inactive are the calls of the source. Rule for the calls, unless noted: active = hit-call score of the fitted dose curve at least 0.9, where 1 is the maximum; inactive = score below 0.9.
Columns and labels:
[1] = BSK_3C_TissueFactor: BioMAP Diversity Plus: 3C Assay for Tissue Factor Biomarker Activity (AID 2282997); conditions: BioMAP 3C HUVEC, tissue factor biomarker readout; actives raise or lower the signal
Procedure, shortened: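 Dosing of human umbilical vein endothelial cells preceded a 24 h incubation. Tissue Factor was then read by ELISA, with increases and decreases both scored relative to DMSO controls.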

[2] = BSK_3C_uPAR: BioMAP Diversity Plus: 3C Assay for Urokinase-type plasminogen activator receptor (uPAR) Biomarker Activity (AID 2282998); conditions: BioMAP 3C HUVEC, uPAR biomarker ELISA; actives raise or lower the signal
Procedure, shortened: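 Primary human umbilical vein endothelial cells, 3C system; surface uPAR measured by ELISA 24 h after dosing. Cytotoxicity via SRB total protein in parallel cultures; bidirectional fit against DMSO.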

[3] = BSK_3C_VCAM1: BioMAP Diversity Plus: 3C Assay for Vascular cell adhesion molecule 1 (VCAM1) Biomarker Activity (AID 2282999); conditions: BioMAP 3C HUVEC, VCAM1 ELISA, cytokine-stimulated; actives raise or lower the signal
Procedure, shortened: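 Human umbilical vein endothelial cells (3C system), biomarker read by ELISA 24 h after dosing; bidirectional fit against DMSO baseline. Cytotoxicity tracked by SRB total-protein staining in parallel cultures at biomarker time.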

[4] = BSK_4H_Eotaxin3: BioMAP Diversity Plus: 4H Assay for Eotaxin 3 Biomarker Activity (AID 2283000); conditions: primary human endothelial cells (HUVEC); actives raise or lower the signal
Procedure, shortened: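 Human umbilical vein endothelial cells (BSK_4H system) dosed with test chemical; Eotaxin-3 (CCL26) measured by ELISA 24 h after dosing. Bidirectional curve fitting relative to DMSO negative control as baseline.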

[5] = read-out: Intercellular Adhesion Molecule 1 (ICAM1), ICAM1 (gene 3383); assay: BSK_3C_ICAM1: BioMAP Diversity Plus: 3C Assay for Intercellular Adhesion Molecule 1 (ICAM1) Biomarker Activity (AID 2283003); conditions: primary human endothelial cells (HUVEC); actives raise or lower the signal
Procedure, shortened: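 HUVEC primary cells stimulated under 3C conditions; ICAM1 measured by ELISA 24 h after compound dosing. Curves fitted bidirectionally against the DMSO baseline. Overt cytotoxicity checked by SRB staining of parallel cultures.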

[6] = read-out: Interleukin-1 alpha (IL1a), IL1A (gene 3552); assay: BSK_BE3C_IL1a: BioMAP Diversity Plus: BE3C Assay for Interleukin-1 alpha (IL1a) Biomarker Activity (AID 2283016); conditions: primary human bronchial epithelial cells; actives raise or lower the signal
Procedure, shortened: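 Human primary bronchial epithelial cells, 24 h chemical exposure; IL-1a quantified by ELISA, fitted bidirectionally against DMSO. Cytotoxicity assessed in parallel by SRB total-protein staining at the time of measurement.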

[7] = read-out: Monocyte Chemoattractant Protein-1 (MCP1), CCL2 (gene 6347); assay: BSK_3C_MCP1: BioMAP Diversity Plus: 3C Assay for Monocyte Chemoattractant Protein-1 (MCP1) Biomarker Activity (AID 2283017); conditions: primary human endothelial cells (HUVEC); actives raise or lower the signal
Procedure, shortened: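 MCP-1 was measured by ELISA 24 h after dosing in primary HUVEC 3C cultures and fitted in both directions relative to DMSO; cytotoxicity was checked by SRB total-protein staining in parallel wells.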

[8] = read-out: Monocyte Chemoattractant Protein-1 (MCP1), CCL2 (gene 6347); assay: BSK_4H_MCP1: BioMAP Diversity Plus: 4H Assay for Monocyte Chemoattractant Protein-1 (MCP1) Biomarker Activity (AID 2283018); conditions: primary human endothelial cells (HUVEC); actives raise or lower the signal
Procedure, shortened: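 Human umbilical vein endothelial cells (4H system) exposed to chemicals for 24 h in 96-well format. MCP-1 measured by ELISA; bidirectional fitting against DMSO, with SRB total-protein staining in parallel cultures for cytotoxicity.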

[9] = read-out: Human Leukocyte Antigen - DR isotype (HLADR), HLA-DRA (gene 3122); assay: BSK_3C_HLADR: BioMAP Diversity Plus: 3C Assay for Human Leukocyte Antigen - DR isotype (HLADR) Biomarker Activity (AID 2283019); conditions: primary human endothelial cells (HUVEC); actives raise or lower the signal
Procedure, shortened: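 Bidirectional fitting against DMSO was applied to the HLA-DR ELISA signal from human umbilical vein endothelial cells, 24 h post-dose. Cytotoxicity came from parallel SRB total-protein staining; 3C proliferation was counted by SRB at 48 h.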

[10] = read-out: Interleukin-8 (IL8), CXCL8 (gene 3576); assay: BSK_3C_IL8: BioMAP Diversity Plus: 3C Assay for Interleukin-8 (IL8) Biomarker Activity (AID 2283020); conditions: primary human endothelial cells (HUVEC); actives raise or lower the signal
Procedure, shortened: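 Primary human umbilical vein endothelial cells were dosed for 24 h. IL-8 was quantified by ELISA and fitted bidirectionally against DMSO. Cytotoxicity was assessed in parallel cultures by SRB staining at 560 nm.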

[11] = read-out: Monokine induced gamma interferon (MIG), CXCL9 (gene 4283); assay: BSK_3C_MIG: BioMAP Diversity Plus: 3C Assay for Monokine induced gamma interferon (MIG) Biomarker Activity (AID 2283021); conditions: primary human endothelial cells (HUVEC); actives raise or lower the signal;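 for AC50: MIG protein level measured by immunoassay in the treated endothelial cultures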
Procedure, shortened: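 HUVEC primary endothelial cultures dosed with chemical; MIG quantified by ELISA at 24 h. Data fitted bidirectionally against DMSO control, with parallel SRB total-protein staining for cytotoxicity.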

[12] = BSK_3C_SRB: Viability Assessment in the BioMAP Diversity Plus: 3C Assay (AID 2283023); conditions: primary human endothelial cells (HUVEC);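 note: fitted both ways against DMSO so a hit may be signal rise or drop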
Procedure, shortened: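 Cytotoxicity readout in parallel HUVEC 3C cultures: after 24 h compound exposure, cells fixed with 10% TCA, stained with 0.1% SRB and read at 560 nm. Gain or loss relative to DMSO fitted.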

[13] = read-out: Matrix Metallopeptidase 1 (MMP1), MMP1 (gene 4312); assay: BSK_BE3C_MMP1: BioMAP Diversity Plus: BE3C Assay for Matrix Metallopeptidase 1 (MMP1) Biomarker Activity (AID 2283024); conditions: primary human bronchial epithelial cells; actives raise or lower the signal
Procedure, shortened: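 Human primary bronchial epithelial cells (BE3C system) dosed for 24 h; MMP-1 quantified by ELISA. Bidirectional fit against DMSO; cytotoxicity tracked in parallel cultures by SRB total-protein staining.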

[14] = BSK_4H_SRB: Viability Assessment in the BioMAP Diversity Plus: 4H Assay (AID 2283027); conditions: primary human endothelial cells (HUVEC);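 note: cells exposed to compound for 24 h before staining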;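 for AC50: curves fitted both ways versus DMSO so AC50 may be loss or gain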
Procedure, shortened: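 Human umbilical vein endothelial cells, 24 h after chemical dosing; total protein measured by 0.1% sulforhodamine B staining after 10% TCA fixation, read at 560 nm. Bidirectional fitting against DMSO.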

[15] = BSK_BE3C_SRB: Viability Assessment in the BioMAP Diversity Plus: BE3C Assay (AID 2283028); conditions: primary human bronchial epithelial cells;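 for AC50: fitted both ways so AC50 may mark signal gain or loss versus DMSO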
Procedure, shortened: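 Cytotoxicity read-out: SRB (0.1%) staining of TCA-fixed (10%) human lung bronchial epithelial cells, absorbance 560 nm, 24 h post-dosing. Curves fitted both directions relative to DMSO.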

[16] = read-out: Matrix Metallopeptidase 1 (MMP1), MMP1 (gene 4312); assay: BSK_hDFCGF_MMP1: BioMAP Diversity Plus: hDFCGF Assay for Matrix Metallopeptidase 1 (MMP1) Biomarker Activity (AID 2283064); conditions: primary human foreskin fibroblasts; actives raise or lower the signal
Procedure, shortened: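 Primary human foreskin fibroblasts exposed to chemicals for 24 h; MMP1 measured by ELISA. Cytotoxicity tracked by SRB staining in parallel cultures; bidirectional fit relative to DMSO.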

[17] = read-out: E-selectin (Homo sapiens) (UniProt P16581); assay: BSK_SAg_Eselectin: BioMAP Diversity Plus: SAg Assay for Eselectin Biomarker Activity (AID 2283091); conditions: primary human HUVEC with PBMC; actives raise or lower the signal
Procedure, shortened: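 Cell-surface E-selectin is read by ELISA at 24 h in the SAg co-culture of HUVEC and PBMC. Curves are fitted in both directions relative to DMSO. Parallel SRB total-protein staining tracks overt toxicity.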

[18] = BSK_SAg_PBMCCytotoxicity: PBMC Cytotoxicity Assessment in the BioMAP Diversity Plus: SAg Assay (AID 2283093); conditions: primary human HUVEC with PBMC;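 note: PBMC viability measured as Alamar Blue reduction fluorescence at 546/580 nm; fitted both ways against DMSO so a hit may be loss or gain of signal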;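 for AC50: PBMC superantigen activated with SEB plus TSST-1 one hour after compound addition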
Procedure, shortened: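 HUVEC/PBMC co-culture; PBMC exposed to chemical 1 h before SEB and TSST-1 activation (20 ng/mL each), incubated 90 h, then Alamar Blue 6 h, fluorescence 546/580 nm. Bidirectional fit versus DMSO baseline.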

[19] = read-out: Interleukin-8 (IL8), CXCL8 (gene 3576); assay: BSK_SAg_IL8: BioMAP Diversity Plus: SAg Assay for Interleukin-8 (IL8) Biomarker Activity (AID 2283094); conditions: primary human HUVEC with PBMC; actives raise or lower the signal
Procedure, shortened: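 Human umbilical vein endothelial cells co-cultured with PBMC, stimulated with superantigen; IL-8 measured by ELISA 24 h after chemical dosing. Bidirectional fitting versus DMSO; SRB staining in parallel cultures tracks cytotoxicity.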

[20] = target: Retinoic acid receptor RXR-alpha (Homo sapiens) (UniProt P19793); assay: OT_NURR1_NURR1RXRa_0480: Odyssey Thera (OT) 8-hour HEK293T Protein Complementation Assay for Nurr1/retinoid X receptor (RXR) (AID 2283385; active = hit-call score of the fitted dose curve at least 0.9, where 1 is the maximum)
Procedure, shortened: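 HEK293T cells expressing Nurr1 and RXRα fused to reporter fragments (protein-fragment complementation); fluorescence measured 8 h after dosing. Gain of signal fitted relative to DMSO.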

Measured: AC50

E-selectin (Homo sapiens), sequence (P16581 whole entry, looked up): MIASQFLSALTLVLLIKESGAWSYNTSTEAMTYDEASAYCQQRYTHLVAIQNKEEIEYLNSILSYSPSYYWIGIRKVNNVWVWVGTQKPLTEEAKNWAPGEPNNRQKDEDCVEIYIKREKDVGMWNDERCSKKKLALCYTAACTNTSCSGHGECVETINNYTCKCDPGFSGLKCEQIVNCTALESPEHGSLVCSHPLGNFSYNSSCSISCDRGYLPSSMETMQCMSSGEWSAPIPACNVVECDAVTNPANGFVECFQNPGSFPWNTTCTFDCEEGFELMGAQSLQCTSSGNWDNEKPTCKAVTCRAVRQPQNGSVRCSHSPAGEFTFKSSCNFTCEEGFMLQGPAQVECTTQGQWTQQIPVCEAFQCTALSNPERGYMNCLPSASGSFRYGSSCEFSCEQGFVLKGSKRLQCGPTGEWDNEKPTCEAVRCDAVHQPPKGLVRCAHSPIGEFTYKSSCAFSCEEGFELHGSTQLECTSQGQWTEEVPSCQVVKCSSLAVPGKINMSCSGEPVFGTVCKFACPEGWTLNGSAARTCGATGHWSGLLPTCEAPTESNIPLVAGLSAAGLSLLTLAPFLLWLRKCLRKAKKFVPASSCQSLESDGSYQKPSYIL
Retinoic acid receptor RXR-alpha (Homo sapiens), sequence (P19793 whole entry, looked up, the tested form may be a part): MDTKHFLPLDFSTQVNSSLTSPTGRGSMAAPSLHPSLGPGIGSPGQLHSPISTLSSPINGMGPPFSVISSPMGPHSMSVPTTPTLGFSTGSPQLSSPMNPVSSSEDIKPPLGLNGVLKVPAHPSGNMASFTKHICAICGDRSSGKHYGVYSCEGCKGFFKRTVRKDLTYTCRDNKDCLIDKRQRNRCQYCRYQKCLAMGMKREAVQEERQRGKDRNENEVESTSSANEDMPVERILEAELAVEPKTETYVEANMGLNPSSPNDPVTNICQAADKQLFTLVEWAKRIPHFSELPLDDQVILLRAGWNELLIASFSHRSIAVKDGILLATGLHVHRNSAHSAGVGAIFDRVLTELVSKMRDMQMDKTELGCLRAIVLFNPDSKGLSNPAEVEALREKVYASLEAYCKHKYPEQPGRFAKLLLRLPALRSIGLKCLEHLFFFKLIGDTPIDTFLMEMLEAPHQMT

CCC(C)=NO
inactive: all assays above

CC[N+](CC)(CC(=O)Nc1c(C)cccc1C)Cc1ccccc1 (tested in a mixture with another compound)
inactive: all assays above

CCCCCCCCCCCCCCCCCC[N+](C)(C)C
active: [1] 5 µM | [2] 1.27 µM | [3] 6.29 µM | [4] 1.89 µM | [5] 3.46 µM | [6] 3.8 µM | [7] 1.68 µM | [8] 664 nM | [9] 1.27 µM | [10] 5 µM | [11] 7.62 µM | [12] 1.31 µM | [13] 6.82 µM | [14] 1.34 µM | [15] 3.49 µM | [16] 7.66 µM | [17] 9.19 µM | [18] 3.16 µM | [19] 8.34 µM

C1=CCC=C1
inactive: [20]

CN(C)c1ccc(C(c2ccccc2)c2ccc(N(C)C)cc2)cc1
active: [1] 2 µM | [3] 20 µM | [4] 8.42 µM | [6] 5.43 µM | [7] 11.9 µM | [8] 4500 nM | [9] 9.37 µM | [10] 5.43 µM | [12] 9.62 µM | [13] 5.54 µM | [14] 4.33 µM | [17] 11.3 µM | [19] 8.09 µM
inactive: [2] | [5] | [11] | [15] | [16] | [18]
